{"source": "PubChem BioAssay (NCATS)", "key": {"[1]": {"target": "Tyrosyl-DNA phosphodiesterase 1 (Homo sapiens) (UniProt Q9NUW8)", "sequence (Q9NUW8 whole entry, looked up)": "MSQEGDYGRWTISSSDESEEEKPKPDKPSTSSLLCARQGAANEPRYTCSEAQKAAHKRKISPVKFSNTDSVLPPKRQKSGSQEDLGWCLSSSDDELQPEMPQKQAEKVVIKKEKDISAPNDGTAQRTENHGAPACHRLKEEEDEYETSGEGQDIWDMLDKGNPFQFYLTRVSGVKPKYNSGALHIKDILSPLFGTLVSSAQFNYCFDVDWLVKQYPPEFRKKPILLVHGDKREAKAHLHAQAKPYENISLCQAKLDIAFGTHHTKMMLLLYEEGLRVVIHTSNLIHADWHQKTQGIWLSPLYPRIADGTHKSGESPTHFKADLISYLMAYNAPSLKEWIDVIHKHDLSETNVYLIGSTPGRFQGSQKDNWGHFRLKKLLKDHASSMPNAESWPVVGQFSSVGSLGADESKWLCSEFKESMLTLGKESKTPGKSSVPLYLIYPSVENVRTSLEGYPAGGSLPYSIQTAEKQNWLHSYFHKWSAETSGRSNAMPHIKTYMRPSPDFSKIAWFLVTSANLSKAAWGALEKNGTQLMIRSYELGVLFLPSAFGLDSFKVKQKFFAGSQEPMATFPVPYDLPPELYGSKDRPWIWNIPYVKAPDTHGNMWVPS", "assay": "Confirmation Assay for Inhibitors of Tyrosyl-DNA Phosphodiesterase (TDP1) (AID 489007); also: potency is read from the fitted curve at half-maximal effect; nearly all actives have a fitted effect of over 40% in size", "conditions": "recombinant human TDP1 enzymatic activity, dose-response", "outline": "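Recombinant human Tdp1 (1 nM final), expressed in E. coli, preincubated 15 min with compound. Then 15 nM 5'-biotin/3'-phosphotyrosine-FITC DNA substrate added for 5 min at room temperature. AlphaScreen beads (10 ug/ml) added for 10 min; cleavage gives signal loss.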"}, "[2]": {"target": "Phosphoglycerate kinase, glycosomal (Trypanosoma brucei brucei) (UniProt P07378)", "sequence (P07378 whole entry, looked up)": "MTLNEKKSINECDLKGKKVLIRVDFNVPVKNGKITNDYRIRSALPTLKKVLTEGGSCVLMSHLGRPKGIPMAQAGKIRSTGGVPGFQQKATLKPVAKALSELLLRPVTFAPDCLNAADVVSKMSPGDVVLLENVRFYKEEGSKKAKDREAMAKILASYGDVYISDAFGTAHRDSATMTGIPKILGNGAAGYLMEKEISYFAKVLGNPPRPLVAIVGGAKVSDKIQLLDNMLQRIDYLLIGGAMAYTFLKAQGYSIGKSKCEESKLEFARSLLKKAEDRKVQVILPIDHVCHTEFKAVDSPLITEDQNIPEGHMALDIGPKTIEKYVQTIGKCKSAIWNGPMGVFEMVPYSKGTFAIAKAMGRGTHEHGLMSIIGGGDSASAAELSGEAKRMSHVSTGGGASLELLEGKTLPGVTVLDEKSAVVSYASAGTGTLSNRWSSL", "assay": "qHTS for inhibitors of Phosphogylcerate Kinase: Hit Validation Screen (AID 686980); also: potency is read from the fitted curve at half-maximal effect; nearly all actives have a fitted effect of over 65% in size", "conditions": "TbPGK coupled GAPDH assay, Kinase-Glo luminescence", "outline": "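Luminescent ATP detection (Kinase-Glo Plus) follows a 60-minute room-temperature incubation, with wells lacking PGK as controls. Buffer: 100 mM TEA (pH 7.6), 5 mM MgCl2, 0.01% Tween-20. Coupling enzyme GAPDH (100 nM final) supplies unstable 1,3-BPG in-well.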"}, "[3]": {"target": "DNA polymerase iota (Homo sapiens) (UniProt Q9UNA4)", "sequence (Q9UNA4 whole entry, looked up)": "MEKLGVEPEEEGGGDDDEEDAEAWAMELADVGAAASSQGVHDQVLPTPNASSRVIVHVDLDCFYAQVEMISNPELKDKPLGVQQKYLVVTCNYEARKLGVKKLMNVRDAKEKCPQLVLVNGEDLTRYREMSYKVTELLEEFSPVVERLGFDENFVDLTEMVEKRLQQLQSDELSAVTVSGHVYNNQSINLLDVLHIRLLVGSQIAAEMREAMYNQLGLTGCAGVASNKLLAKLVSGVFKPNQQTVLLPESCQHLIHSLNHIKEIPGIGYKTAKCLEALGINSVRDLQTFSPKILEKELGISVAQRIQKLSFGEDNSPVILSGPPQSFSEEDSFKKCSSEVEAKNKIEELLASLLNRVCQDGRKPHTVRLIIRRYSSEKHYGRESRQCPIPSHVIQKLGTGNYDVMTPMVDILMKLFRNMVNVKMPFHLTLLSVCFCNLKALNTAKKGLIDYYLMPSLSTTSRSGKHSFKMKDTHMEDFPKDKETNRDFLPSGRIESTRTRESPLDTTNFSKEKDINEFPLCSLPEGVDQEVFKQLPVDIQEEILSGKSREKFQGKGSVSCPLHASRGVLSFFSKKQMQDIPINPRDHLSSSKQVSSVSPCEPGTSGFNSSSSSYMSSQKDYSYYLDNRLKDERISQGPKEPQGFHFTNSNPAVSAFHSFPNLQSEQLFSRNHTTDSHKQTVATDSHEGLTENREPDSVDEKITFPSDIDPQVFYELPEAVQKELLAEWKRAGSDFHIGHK", "assay": "qHTS for Inhibitors of Polymerase Iota: Confirmatory Assay for Cherry-picked Compounds (AID 720496); also: potency is read from the fitted curve at half-maximal effect", "conditions": "Pol iota primer extension, TAMRA/BHQ fluorescence", "outline": "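Buffer-only wells, without enzyme, serve as negative control. Test wells hold 10 nM Pol iota preincubated 15 min with compound before 50 nM final fluorogenic DNA substrate is added; signal is read at 0 and 10 min.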"}, "[4]": {"target": "Bifunctional 3'-5' exonuclease/ATP-dependent helicase WRN (Homo sapiens) (UniProt Q14191)", "sequence (Q14191 whole entry, looked up)": "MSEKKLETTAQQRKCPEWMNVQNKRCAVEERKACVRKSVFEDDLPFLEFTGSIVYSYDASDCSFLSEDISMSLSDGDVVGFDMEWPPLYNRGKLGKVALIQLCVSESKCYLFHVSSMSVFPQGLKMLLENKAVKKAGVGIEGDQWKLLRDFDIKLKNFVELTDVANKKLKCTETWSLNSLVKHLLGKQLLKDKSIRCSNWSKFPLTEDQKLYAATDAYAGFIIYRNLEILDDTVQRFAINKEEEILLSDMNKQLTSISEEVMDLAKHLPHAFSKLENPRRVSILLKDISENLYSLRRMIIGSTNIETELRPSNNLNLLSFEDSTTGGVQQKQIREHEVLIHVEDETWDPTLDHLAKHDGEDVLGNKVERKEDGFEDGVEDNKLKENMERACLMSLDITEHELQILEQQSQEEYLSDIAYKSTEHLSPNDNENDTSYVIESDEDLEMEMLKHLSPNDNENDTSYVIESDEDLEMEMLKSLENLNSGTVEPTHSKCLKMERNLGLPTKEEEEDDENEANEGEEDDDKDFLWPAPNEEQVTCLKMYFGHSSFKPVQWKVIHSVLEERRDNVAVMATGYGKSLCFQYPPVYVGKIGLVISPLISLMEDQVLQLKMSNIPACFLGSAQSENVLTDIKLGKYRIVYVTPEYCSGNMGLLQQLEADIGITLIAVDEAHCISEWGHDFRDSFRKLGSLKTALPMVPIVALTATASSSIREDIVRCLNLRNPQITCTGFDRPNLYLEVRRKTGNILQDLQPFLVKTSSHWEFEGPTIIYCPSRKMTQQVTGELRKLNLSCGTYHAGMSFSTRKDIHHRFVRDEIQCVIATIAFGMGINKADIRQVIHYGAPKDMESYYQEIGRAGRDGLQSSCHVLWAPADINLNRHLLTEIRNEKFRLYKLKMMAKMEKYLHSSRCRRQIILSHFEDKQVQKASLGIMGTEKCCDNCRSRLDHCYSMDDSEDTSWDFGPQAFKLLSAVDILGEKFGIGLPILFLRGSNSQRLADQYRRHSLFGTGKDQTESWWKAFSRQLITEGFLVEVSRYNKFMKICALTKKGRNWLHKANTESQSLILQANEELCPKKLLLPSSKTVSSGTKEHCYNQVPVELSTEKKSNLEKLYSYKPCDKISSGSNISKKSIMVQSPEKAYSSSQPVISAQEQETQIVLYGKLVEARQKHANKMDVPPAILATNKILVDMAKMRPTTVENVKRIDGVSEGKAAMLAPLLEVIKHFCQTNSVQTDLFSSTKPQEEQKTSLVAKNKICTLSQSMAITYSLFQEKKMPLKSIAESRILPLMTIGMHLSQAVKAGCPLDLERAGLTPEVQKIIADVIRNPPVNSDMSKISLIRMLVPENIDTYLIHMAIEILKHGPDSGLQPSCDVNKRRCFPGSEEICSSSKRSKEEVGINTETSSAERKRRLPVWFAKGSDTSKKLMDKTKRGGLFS", "assay": "qHTS for Inhibitors of WRN Helicase: Confirmatory Assay for Cherry-picked Compounds. (AID 720497); also: potency is read from the fitted curve at half-maximal effect; nearly all actives have a fitted effect of over 65% in size", "conditions": "WRN helicase DNA unwinding, fluorescence kinetic", "outline": "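Confirmatory retest of cherry-picked hits in 1536-well format. Enzyme (20 nM final) sat with compound for 15 min at room temperature before forked duplex substrate (100 nM) and ATP (2 mM) were added, and unwinding was followed kinetically by red fluorescence.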"}, "[5]": {"assay": "qHTS for Inhibitors of WRN Helicase: Thiazole Orange DNA Binding Counterscreen (AID 720499);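 also: drop in dye fluorescence marks compound binding to DNA; nearly all actives have a fitted effect of over 60% in size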", "outline": "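Fluorescence at 530 nm (excitation 480 nm) is measured after compounds incubate 15 min at room temperature with unlabeled DNA (50 nM) bound to thiazole orange (100 nM). Decreased signal indicates nonspecific DNA binding.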"}, "[6]": {"target": "DNA polymerase kappa (Homo sapiens) (UniProt Q9UBT6)", "sequence (Q9UBT6 whole entry, looked up)": "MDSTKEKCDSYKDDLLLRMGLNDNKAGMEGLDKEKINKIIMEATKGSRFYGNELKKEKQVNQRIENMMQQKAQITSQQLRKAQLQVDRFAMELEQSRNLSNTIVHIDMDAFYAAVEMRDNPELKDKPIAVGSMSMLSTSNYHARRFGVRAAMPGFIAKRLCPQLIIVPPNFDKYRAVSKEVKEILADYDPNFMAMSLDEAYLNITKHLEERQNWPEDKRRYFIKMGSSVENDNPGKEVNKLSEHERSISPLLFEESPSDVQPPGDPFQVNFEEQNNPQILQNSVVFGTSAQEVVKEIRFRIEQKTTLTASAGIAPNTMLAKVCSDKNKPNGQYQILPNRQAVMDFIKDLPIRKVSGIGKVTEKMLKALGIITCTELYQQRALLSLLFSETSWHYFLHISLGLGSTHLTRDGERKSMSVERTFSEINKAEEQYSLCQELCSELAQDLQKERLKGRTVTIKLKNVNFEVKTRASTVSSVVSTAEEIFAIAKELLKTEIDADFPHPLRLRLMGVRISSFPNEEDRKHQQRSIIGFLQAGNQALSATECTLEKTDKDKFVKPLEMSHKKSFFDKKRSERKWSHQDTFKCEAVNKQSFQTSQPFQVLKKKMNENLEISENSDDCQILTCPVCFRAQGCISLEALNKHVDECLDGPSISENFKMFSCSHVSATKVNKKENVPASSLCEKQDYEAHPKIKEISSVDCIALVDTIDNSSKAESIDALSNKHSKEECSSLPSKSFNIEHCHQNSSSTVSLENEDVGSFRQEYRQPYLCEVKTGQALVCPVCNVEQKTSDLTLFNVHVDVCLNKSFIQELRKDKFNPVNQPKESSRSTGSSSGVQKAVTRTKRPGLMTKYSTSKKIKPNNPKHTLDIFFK", "assay": "qHTS for Inhibitors of Polymerase Kappa: Confirmatory Assay for Cherry-picked Compounds (AID 720501); also: potency is read from the fitted curve at half-maximal effect", "conditions": "purified Pol-kappa, fluorescent strand-displacement substrate", "outline": "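Strand-displacement fluorescence read-out: TAMRA reporter released from a BHQ-2-quenched template, measured at 525/598 nm over a 10 min kinetic window. Substrate was 50 nM final; enzyme was 10 nM Pol-kappa, preincubated 15 min at room temperature with compound.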"}, "[7]": {"target": "RecQ-like DNA helicase BLM (Homo sapiens) (UniProt P54132)", "assay": "qHTS for Inhibitors of WRN Helicase: BLM Helicase Counterscreen for WRN Inhibitors (AID 720503); also: potency is read from the fitted curve at half-maximal effect; nearly all actives have a fitted effect of over 60% in size", "conditions": "Recombinant BLM helicase DNA unwinding, red fluorescence", "outline": "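1 nM BLM, Tris pH 8.0/NaCl/MgCl2/DTT/Tween-20; cpd preinc 15 min RT; start w/ 100 nM DNA + 2 mM ATP final; fluorescence (ex 525/em 598) two reads 15 min apart; normalized to enzyme-free and DMSO controls.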"}, "[8]": {"assay": "Confirmation and Secondary Assay for Modulators of Hemoglobin Beta Chain Splicing at IVS2 654 locus (AID 910);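 also: per-well total GFP intensity by laser scanning cytometry after 2-day treatment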", "outline": "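Readout: per-well total peak green fluorescence (488 nm ex, 500–520 nm em) from objects 5–250 µm, reflecting correct splicing of an EGFP-654 reporter. Compounds were applied for 2 days at 37 °C to overnight-plated HeLa EGFP-654 cells; controls were DMSO and 500 nM IVS2-654 PNA.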"}, "[9]": {"assay": "Confirmation and Secondary Assay for Modulators of Hemoglobin Beta Chain Splicing at IVS2 705 locus (AID 930); also: series mostly up to about 46 µM", "outline": "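HeLa cells stably carrying EGFP interrupted by mutant beta-globin IVS2-705 intron (CMV-driven) were seeded at 500 cells/well, treated next day with compound for 2 days at 37C; corrected splicing restores EGFP, read as total peak GFP intensity per well.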"}, "[10]": {"target": "Ubiquitin carboxyl-terminal hydrolase 1 (Homo sapiens) (UniProt O94782)", "sequence (O94782 whole entry, looked up)": "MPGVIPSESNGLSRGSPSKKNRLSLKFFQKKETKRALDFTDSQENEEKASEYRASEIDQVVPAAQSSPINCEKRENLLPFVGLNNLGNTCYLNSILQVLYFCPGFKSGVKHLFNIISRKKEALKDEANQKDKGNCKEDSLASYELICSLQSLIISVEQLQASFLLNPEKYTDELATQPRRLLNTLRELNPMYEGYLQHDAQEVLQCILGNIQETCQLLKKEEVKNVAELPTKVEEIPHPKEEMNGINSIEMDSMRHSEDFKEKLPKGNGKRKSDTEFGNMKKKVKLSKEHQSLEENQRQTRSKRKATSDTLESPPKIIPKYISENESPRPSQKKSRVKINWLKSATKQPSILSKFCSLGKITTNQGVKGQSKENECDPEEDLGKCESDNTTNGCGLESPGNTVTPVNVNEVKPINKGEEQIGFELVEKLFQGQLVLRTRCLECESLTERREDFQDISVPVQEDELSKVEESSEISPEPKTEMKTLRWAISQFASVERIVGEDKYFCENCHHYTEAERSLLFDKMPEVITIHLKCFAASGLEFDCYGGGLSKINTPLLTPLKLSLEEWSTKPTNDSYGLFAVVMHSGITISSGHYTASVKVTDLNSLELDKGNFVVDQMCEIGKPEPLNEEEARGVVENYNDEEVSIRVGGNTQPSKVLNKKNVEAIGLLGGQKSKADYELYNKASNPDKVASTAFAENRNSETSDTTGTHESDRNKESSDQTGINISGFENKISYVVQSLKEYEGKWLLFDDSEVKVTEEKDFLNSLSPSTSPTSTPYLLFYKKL", "assay": "Inhibitors of USP1/UAF1: Pilot qHTS (AID 504865);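 also: rhodamine fluorescence freed from ubiquitin-rhodamine substrate followed over time; top concentration of the series differs between compounds; nearly all actives have a fitted effect of over 35% in size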", "outline": "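In 50mM HEPES pH 7.8 containing 0.5mM EDTA, 1mM TCEP, 0.1 mg/ml BSA and 0.01% Tween-20, 1nM USP1/UAF1 is exposed to compound for 15 min, then Ub-Rho (150nM final) is added and fluorescence is read over time.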"}}, "note": "Unmarked numbers belong to inactive results. Results filed as inconclusive are left out. The list shows a part of the results. Activity calls are given as the source filed them. Calls follow the shape of the dose curve; as a rule, active = well fitted curve in the direction sought with a large enough effect; inconclusive = small, poorly fitted or top-dose-only effect, or another doubt; inactive = no such curve, though single readings can be large; an effect the other way counts as inactive or inconclusive.", "data": [{"smiles": "COc1ccc(-c2nc3c(c(SCC(=O)Nc4ccc(C(=O)O)cc4)n2)Cc2ccccc2O3)cc1", "values": [{"measurement": "Potency", "setting": "[1]", "value": "1.62 µM (active)"}, {"measurement": "Potency", "setting": "[2]", "value": "3.26 µM (active)"}, {"measurement": "Potency", "setting": "[3]", "value": "4.23 µM (active)"}, {"measurement": "Potency", "setting": "[4]", "value": "7.64 µM (active)"}, {"measurement": "outcome", "setting": "[5]", "value": "inactive"}, {"measurement": "Potency", "setting": "[6]", "value": "2.67 µM (active)"}, {"measurement": "Potency", "setting": "[7]", "value": "3.04 µM (active)"}]}, {"smiles": "CC(=O)OCC1=C(C(=O)O)N2C(=O)C(NC(=O)CSc3ccncc3)[C@@H]2SC1", "note": "(stereo partly drawn)", "values": [{"measurement": "Potency", "setting": "[8]", "value": "inactive"}, {"measurement": "Potency", "setting": "[9]", "value": "inactive"}, {"measurement": "Potency", "setting": "[1]", "value": "14.1 µM (active)"}, {"measurement": "Potency", "setting": "[10]", "value": "inactive"}]}, {"smiles": "O=C1C2C3C=CC(C3)C2C(=O)N1c1ncn[nH]1", "note": "(stereo not drawn)", "values": [{"measurement": "Potency", "setting": "[1]", "value": "31.6 µM (active)"}]}, {"smiles": "Cc1nnc(NC(=O)CCSCCC(=O)Nc2nnc(C)s2)s1", "values": [{"measurement": "Potency", "setting": "[1]", "value": "15.8 µM (active)"}]}]}
